This is an account of results in PubChem BioAssay (NCATS).

Inconclusive results are not listed. Values without a mark were called inactive. Calls of active or inactive are those of the source. The call rests on the fitted dose curve; in most records, active means well fitted curve in the direction sought with a large enough effect; inconclusive means small, poorly fitted or top-dose-only effect, or another doubt; inactive means no such curve, though single readings can be large; an effect the other way counts as inactive or inconclusive.

For experiment [1], the target named is Cellular tumor antigen p53 (Homo sapiens) (UniProt P04637). As to the kind of experiment: Primary qHTS for small molecule compounds that upregulate eGFP-tagged delta133p53alpha (in N-terminal) cells. (AID 2060322). Further: nearly all actives have a fitted effect of over 75% in size. Further: potency means the concentration at half of the fitted maximal effect.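 On activation: series mostly up to about 56 µM; 0% = DMSO vehicle and 100% = reference activator.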 Conditions: NCI-H358 eGFP-delta133p53alpha fluorescence, 24 h; activation: hits give high values. The procedure, abridged: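 NCI-H358 cells pre-induced 24 h with 10 ng/ml doxycycline to express N-terminal eGFP-delta133p53alpha, then dosed 24 h at 37C without doxycycline; fixed, Hoechst-stained, GFP intensity by laser scanning cytometry, normalized to DMSO (0%) and 57.5 uM 5-azacytidine (100%).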

The target of experiment [2] is Aldehyde dehydrogenase, mitochondrial (Homo sapiens) (UniProt P05091). As to the kind of experiment: qHTS for Inhibitors of the Aldehyde Dehydrogenase Family (ALDH2) Primary screen (AID 2061308).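 Further: plate controls were vehicle for no effect and reference inhibitor for full effect; nearly all actives have a fitted effect of over 55% in size.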 On the technique in general: Quantitative high-throughput screening tests each substance at several concentrations.
For experiment [3], the target named is Retinaldehyde dehydrogenase 3 (Homo sapiens) (UniProt P47895). As to the kind of experiment: qHTS for Inhibitors of the Aldehyde Dehydrogenase Family (ALDH1A3) Primary screen (AID 2061315).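 Further: plate controls were DMSO vehicle for no effect and reference inhibitor for full effect.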

Sequence of Cellular tumor antigen p53 (Homo sapiens) (P04637 whole entry, looked up): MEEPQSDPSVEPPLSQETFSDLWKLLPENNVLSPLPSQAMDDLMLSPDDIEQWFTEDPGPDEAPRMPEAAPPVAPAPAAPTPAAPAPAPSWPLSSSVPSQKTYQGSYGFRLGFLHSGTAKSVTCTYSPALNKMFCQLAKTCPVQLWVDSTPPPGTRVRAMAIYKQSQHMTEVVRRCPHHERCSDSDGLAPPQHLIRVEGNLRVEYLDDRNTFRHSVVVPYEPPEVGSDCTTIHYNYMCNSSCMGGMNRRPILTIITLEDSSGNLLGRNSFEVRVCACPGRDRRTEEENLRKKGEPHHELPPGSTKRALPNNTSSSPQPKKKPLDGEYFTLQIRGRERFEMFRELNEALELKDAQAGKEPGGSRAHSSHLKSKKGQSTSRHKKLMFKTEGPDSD

As to `CC(=O)NC[C@H]1CN(c2ccc(N3CCN(C(=O)CO)CC3)c(F)c2)C(=O)O1`, in experiment [1], the activation is 11.6%. For the same compound, the Potency entry in experiment [2] and in experiment [3] was “inactive” each time.
For `O=S(=O)(c1ccc(S(=O)(=O)n2cnc3ccccc32)cc1)N1CCCCCC1`, the activation in experiment [1] is 0.333%. Also, the Potency entry in experiment [2] and in experiment [3] was “inactive” each time.
On to `CCCCCCCCC(=O)N[C@H](CN1CCCC1)[C@H](O)c1ccc2c(c1)OCCO2`, for which the activation in experiment [1] was -1%. For the same compound, the Potency result in experiment [2] and in experiment [3] was “inactive” in each case.
`CC1C(=O)CC2C3C(O)CC(C(=O)O)C12CC3(C)C` (stereo not drawn): the activation in experiment [1] is 1.53%. Also, the Potency entry in experiment [2] and in experiment [3] was “inactive” throughout.
Consider `CC1(C)C(=O)N2c3ccccc3C(O)(CC(C(=O)O)n3cnc4ccccc4c3=O)C2N1O` (stereo not drawn), for which the activation in experiment [1] is 16%. Further, the Potency entry in experiment [2] and in experiment [3] was “inactive” throughout.
Take `COc1ccc2nc(S(=O)(=O)Cc3ncc(C)c(OC)c3C)[nH]c2c1`: the activation in experiment [1] was 6.33%. In addition, the Potency result in experiment [2] and in experiment [3] was “inactive” throughout.
In the case of `CC(=O)O[C@H]1C[C@@]2(C)[C@@H](CC[C@H]3[C@@]4(C)C=CC(=O)[C@@H](C)[C@@H]4[C@H](O)C(=O)[C@@]32C)/C1=C(/CCC=C(C)C)C(=O)O`, in experiment [1], the activation is 17.6%. The Potency result in experiment [2] and in experiment [3] was “inactive” in each case.
Regarding `CC(=O)O[C@@H]1[C@@H](O)[C@H](O[C@H]2CC[C@]34C[C@]35CC[C@]3(C)[C@@H]([C@@]6(C)CC[C@@H](C(C)(C)O)O6)[C@@H](O)C[C@@]3(C)[C@@H]5C[C@H](O[C@@H]3O[C@H](CO)[C@@H](O)[C@H](O)[C@H]3O)[C@H]4C2(C)C)OC[C@H]1O`, the activation in experiment [1] is 15%. Moreover, the Potency result in experiment [2] and in experiment [3] was “inactive” throughout.
Turning to `CCC/C=C/C=C/C1CC(O)C2(O)C(=O)OCC12` (stereo not drawn), the activation in experiment [1] was 6.11%. Moreover, the Potency result in experiment [2] and in experiment [3] was “inactive” throughout.
In the case of `CC(C)Oc1ccc(-c2nc(-c3cccc4c3CCC4NCCC(=O)O)no2)cc1C#N` (stereo not drawn), the activation in experiment [1] is 0%. Moreover, the Potency result in experiment [2] and in experiment [3] was “inactive” each time.
Take `CC(C)[C@H]1CC[C@@]2(O)COC(=O)[C@H]2[C@@H]1/C=C(\CO)C(=O)O`: the activation in experiment [1] is -2.29%. The Potency result in experiment [2] and in experiment [3] was “inactive” each time.
With `O=C(N[C@@H]1CCCc2c1cnn2-c1ccc(F)cc1F)c1ccccn1`, the activation in experiment [1] was 12.3%. The Potency entry in experiment [2] and in experiment [3] was “inactive” throughout.
For `COC(=O)/C=C/c1ccc(O[C@@H]2O[C@H](CO)[C@@H](O)[C@H](O)[C@H]2O)cc1`, the activation in experiment [1] is -8.04%. Also, the Potency entry in experiment [2] and in experiment [3] was “inactive” in each case.
`CC1=CCC[C@@H]2[C@@](C)(CCc3ccoc3)[C@H](C(=O)O)CC[C@@]12C`: the activation in experiment [1] was 14.3%. The Potency result in experiment [2] and in experiment [3] was “inactive” in each case.
Turning to `CCC(=O)O[C@H]1C(C)(C)[C@H]([C@@H](O)C(=O)OC)[C@]2(C)C(=O)[C@@]1(O)[C@H]1O[C@]13C1CC(=O)O[C@@H](c4ccoc4)[C@]1(C)CCC32` (stereo partly drawn), in experiment [1], the activation was -20.6%. The Potency entry in experiment [2] and in experiment [3] was “inactive” throughout.
Take `C/C=C(\C)C(=O)OC1CC2C(CC=C3CC(OC4CC(OC)C(OC5CC(OC)C(OC6CC(OC)C(OC7CC(OC)C(OC8CC(OC)C(OC9OC(CO)C(O)C(O)C9O)C(C)O8)C(C)O7)C(C)O6)C(C)O5)C(C)O4)CCC32C)C2(O)CCC(C(C)=O)C12C` (stereo not drawn): in experiment [1], the activation was -13%. Also, the results for the activity change, negative = inhibition in experiment [2] and in experiment [3] were 14.2% [at 11.2 µM] and 17.2% [at 11.2 µM], respectively.
As to `C=C1CCCC2(C)CC3(OC)OC(=O)C(C)=C3CC12` (stereo not drawn), the activation in experiment [1] is 16.1%. Moreover, the Potency result in experiment [2] and in experiment [3] was “inactive” each time.
On to `Cc1ccccc1-n1c([C@H](C)Nc2nc(N)nc3nc[nH]c23)nc2cccc(C)c2c1=O`, for which the activation in experiment [1] was -15.2%. The Potency entry in experiment [2] and in experiment [3] was “inactive” throughout.
Consider `O=C(O)Cc1cc(I)c(Oc2ccc(O)c(I)c2)c(I)c1`, for which the activation in experiment [1] is 2.39%. The Potency entry in experiment [2] and in experiment [3] was “inactive” throughout.
On to `C[C@@H]1CCC/C=C/[C@H]2CC(=O)C[C@@H]2[C@@H](O)/C=C/C(=O)O1`, for which, in experiment [1], the activation is 9.82%. Further, the Potency entry in experiment [2] and in experiment [3] was “inactive” each time.
As for `CC1=C2C=C(CO)C(CO)CCC2(C)CCC1=O` (stereo not drawn), the activation in experiment [1] is 3.82%. The Potency result in experiment [2] and in experiment [3] was “inactive” throughout.
Regarding `FC(F)(F)c1cc(-c2ncn(/C=C\c3nnco3)n2)cc(C(F)(F)F)c1`, the activation in experiment [1] is 7.67%. Besides, the Potency entry in experiment [2] and in experiment [3] was “inactive” each time.
As for `CC(C)=CCC[C@](C)(O)[C@H]1CC[C@]2(C)[C@@H]1[C@H](O)CC1[C@@]3(C)CC[C@H](O)C(C)(C)[C@@H]3[C@@H](O[C@@H]3O[C@H](CO)[C@@H](O)[C@H](O)[C@H]3O[C@@H]3O[C@H](CO)[C@@H](O)[C@H](O)[C@H]3O)C[C@]12C` (stereo partly drawn), the activation in experiment [1] is -11.6%. The Potency result in experiment [2] and in experiment [3] was “inactive” throughout.
In the case of `CCC(C)/C=C(C)/C=C/C1=CC2=C(Cl)C(=O)C(C)(O)C(=O)C2(O)C(OC)O1` (stereo not drawn), the activation in experiment [1] was 28.2%. Moreover, the Potency result in experiment [2] and in experiment [3] was “inactive” in each case.
Regarding `CC(C)(C)c1nnc(NS(=O)(=O)c2ccccc2)s1`, the activation in experiment [1] is 11.7%. The Potency entry in experiment [2] and in experiment [3] was “inactive” each time.
Take `COC(=O)[C@H]1[C@H]2C[C@@H]3c4[nH]c5cc(OC)ccc5c4CCN3C[C@H]2C[C@@H](OC(=O)/C=C/c2cc(OC)c(OC)c(OC)c2)[C@@H]1OC`: the Potency in experiment [1] is 7.93 µM (active). The Potency result in experiment [2] and in experiment [3] was “inactive” each time.
